Compound activity as filed in PubChem BioAssay.
In the library only some 19% were active in any assay of this set; here they are far more common.
DT40 TDP1 CPT – DT40-hTDP1 cell growth loss with CPT; Potency, µM (top dose mostly 46.2 µM), for the others: top-dose activity change, negative = growth inhibition, usual class: inhibitors; hit rate 12% among 420,000; AID 686979; chicken DT40 Tdp1-/-;hTDP1 cells + 20 nM CPT, ATP luminescence, 48 h; further: nearly all actives have a fitted effect of over 55% in size
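Chicken DT40 Tdp1-/- cells complemented with human TDP1, 400 cells/well, exposed to compounds plus 20 nM camptothecin for at least 48 h at 37 C; viability read as ATP content by CellTiter-Glo luminescence.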
HT1080 IDH1KD tx – HT-1080 IDH1 knockdown cell toxicity (counter line). HT-1080 IDH1 knockdown viability, ATP luminescence, 48 h. Potency, µM (series often up to 46.1 µM), without a hit: at the highest dose activity, negative = toxicity, usual class: cytotoxic. hit rate 2% among 360,000. AID 686971;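 further: 0% = DMSO wells and -100% = cell-free medium wells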
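Using the IDH1-knockdown HT-1080 line run in the same batch and compound series as the NT line, viability after 48 h at 37 °C was determined by CellTiter-Glo luminescence and expressed as % activity.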
HT1080NT lethal – kills 2HG-producing HT-1080-NT fibrosarcoma cells; HT-1080-NT fibrosarcoma viability, CellTiter-Glo ATP luminescence, 48 h; Potency, µM (titrated, usually from 46.1 µM), without a hit: top-dose activity, negative = less viability, hits mostly cytotoxic; hit rate 1.6% among 360,000; AID 686970;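 further: NT is the 2HG producing partner of a matched IDH1 knockdown line; 0% = DMSO-treated cells and -100% = media-only wells without cells; nearly all actives have a fitted effect of over 55% in size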
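Viability by CellTiter-Glo luminescence after 48 h compound exposure at 37C of HT-1080-NT cells (750/well, RPMI, 5% FBS). % activity scaled between DMSO wells and medium-only wells, then curve-fitted and categorized by curve class.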
KB-3-1 tox – KB-3-1 parental cell cytotoxicity | hit rate 1.4% among 400,000 | KB-3-1 viability, CellTiter-Glo ATP luminescence, 72 h | Potency, µM (highest dose often 46.1 µM), actives largely listed as cytotoxic; further: nearly all actives have a fitted effect of over 60% in size
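Multi-concentration cytotoxicity screen in KB-3-1 cells grown in DMEM lacking phenol red with 10% FBS. After 72 h at 37 °C with compound, ATP-dependent luminescence was recorded.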
DT40 TDP1 no CPT – qHTS for Inhibitors of human tyrosyl-DNA phosphodiesterase 1 (TDP1): qHTS in cells in absence of CPT; AID 686978, 2013; DT40 Tdp1-/- hTDP1 cells, no CPT, ATP luminescence, 48 h; hit rate 15% among 420,000; Potency, µM (top dose mostly 46.2 µM), without a hit: at the highest dose activity change, negative = growth inhibition, most hits filed as inhibitors; further: nearly all actives have a fitted effect of over 55% in size
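Luminescent ATP content (CellTiter-Glo) served as the growth readout. Knockout chicken DT40 cells expressing human TDP1 were exposed to compounds without camptothecin for a minimum 48 hr at 37 °C.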
KB-V1 MDR tox – KB-V1 MDR subline cytotoxicity. KB-V1 MDR cells viability, CellTiter-Glo, 72 h. Potency, µM (titrated, usually from 46.1 µM), most hits filed as cytotoxic. hit rate 3.4% among 400,000; further: nearly all actives have a fitted effect of over 60% in size
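Cytotoxicity toward P-gp-expressing KB-V1 cells was determined as loss of CellTiter-Glo luminescence after 72 h at 37 degrees C. Compounds were tested in quantitative HTS format across a concentration range, with curves fitted to normalized data.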
* hit, by the source's call; i = inactive; ? = inconclusive; nt = not tested or not shown. The call rests on the fitted dose curve; in most records, active means well fitted curve in the direction sought with a large enough effect; inconclusive means small, poorly fitted or top-dose-only effect, or another doubt; inactive means no such curve, though single readings can be large; an effect the other way counts as inactive or inconclusive. Unless noted, on the % scale 0 is the no-effect control and ±100 the full control effect; potency means the concentration at half of the fitted maximal effect.

SMILES	DT40 TDP1 CPT	HT1080 IDH1KD tx	HT1080NT lethal	KB-3-1 tox	DT40 TDP1 no CPT	KB-V1 MDR tox
O=C(CSc1nnc(-c2ccco2)n1CC1CCCO1)c1ccc(F)cc1 (configuration not stated)	18µM*	?	-10%	i	21µM*	i
CCOc1nc(NCCc2ccc(OC)c(OC)c2)nc(N2CCN(c3ccc(OC)cc3)CC2)n1	-9%	-2%	-3%	i	4%	i
CCN(CC)CCN(C(=O)c1ccco1)c1nc2c(C)cccc2s1	15µM*	nt	nt	i	21µM*	i
CCC1CCCCN1C(=O)CSc1nc(-c2ccc(OC)c(OC)c2)cc(C(F)(F)F)n1 (configuration not stated)	?	nt	nt	i	23µM*	?
O=C(NCc1ccc(Cl)cc1)c1cnc2sc(N3CCCCCC3)nn2c1=O	15%	nt	nt	nt	-1%	nt
Cc1ccc(S(=O)(=O)N(C)C)cc1NC(=O)COC(=O)CSc1ccccc1	8%	6%	4%	i	-4%	i
Cc1cc(C2=NNC(=NC3CC3)SC2)c(C)n1-c1ccccc1	?	-21%	-13%	i	23µM*	i
CS(=O)(=O)c1ccc(C(=O)Nc2ccc(-c3nc4ccccc4[nH]3)cc2)cc1	?	1%	-2%	i	?	i
CC1=NOC(=O)/C1=C\c1ccc2c(c1)OCO2	?	22%	17%	i	15µM*	?
CCOc1cc(CNc2ccc(S(N)(=O)=O)cc2)cc(Cl)c1OC	?	-14%	-1%	i	?	i
CC(C)c1nc(SCC(=O)Nc2ccc(N3CCOCC3)cc2)c2ccccc2n1	15µM*	0%	-14%	i	?	i
COc1ccccc1NC(=O)CCNS(=O)(=O)c1ccc2c(c1)CCN2C(=O)C1CC1	?	nt	nt	i	?	i
COc1ccccc1CNC(=O)C1(C)CCN1Cc1ccc(OC(F)(F)F)cc1 (configuration not stated)	16µM*	?	?	i	?	i
COc1ccc(/C=N/NC(=O)CCn2c3ccccc3c3ccccc32)cc1O	1.5µM*	?	1.4µM*	?	1.6µM*	i
CCCc1cc(N2CCN(c3ccccc3F)CC2)n2cnnc2n1	18µM*	nt	nt	?	26µM*	?
CC(C)(C)C(=O)Nc1ccc(-c2cn3ccsc3n2)cc1	14µM*	-4%	-1%	i	?	i
COc1ccc(C(=O)COC(=O)COc2cc(C)cc(C)c2)cc1	10%	-2%	2%	i	1%	i
CC(=O)NC(C)(c1ccccc1)c1nc(-c2ccc(F)c(Cl)c2)cs1 (configuration not stated)	15µM*	?	-22%	i	23µM*	i
Cc1nc(-c2ccc(S(=O)(=O)N(C)Cc3ccccc3)cc2)co1	26µM*	nt	nt	i	21µM*	i
Cc1cc(C)nc(SCc2nnc(SCC(=O)Nc3nccs3)n2C)n1	12%	16%	18%	i	10%	?
COCCn1c(=O)cnc2cnc(OCc3ccccc3)nc21	-12%	nt	nt	nt	?	nt
CSc1ccccc1NC(=O)COc1ccc(Cl)cc1C	?	18%	17%	?	?	13µM*
O=C(Nc1cccc(S(=O)(=O)C(F)(F)F)c1)[C@@H]1O[C@H](CO)[C@@H](O)[C@H]1O	-2%	3%	10%	i	3%	i
COc1cc(/C=N/NC(=O)c2cccc([N+](=O)[O-])c2)cc(OC)c1O	-23%	0%	-1%	i	?	i
COc1ccccc1-c1cc(C(=O)N2CCCC2)no1	4%	-12%	-6%	i	-12%	?
SMILES	DT40 TDP1 CPT	HT1080 IDH1KD tx	HT1080NT lethal	KB-3-1 tox	DT40 TDP1 no CPT	KB-V1 MDR tox
COC(=O)C(C)n1nnc2sc(-c3ccccc3)cc2c1=O (configuration not stated)	?	12%	?	i	18µM*	i
CC1(C(=O)NS(=O)(=O)c2ccc(F)cc2F)CCN1C(=O)C/C=C/c1ccccc1 (configuration not stated)	-8%	?	16%	i	-15%	i
COc1cc(NS(=O)(=O)c2cnc(N)nc2)cc(OC)c1	-1%	nt	nt	nt	-9%	nt
CC(C)(O)CN(C(=O)c1ccc([N+](=O)[O-])cc1)C1CCCC1	-4%	19%	3%	i	-2%	?
Nc1c(C(=O)NCC2CCCO2)c2nc3ccccc3nc2n1-c1ccccc1 (configuration not stated)	16µM*	?	?	i	16µM*	?
CCOC(=O)C1CCCC12Nc1cccc3cccc(c13)N2 (configuration not stated)	18µM*	-18%	-12%	i	15µM*	i
C[C@H](NC(=O)c1nc[nH]c1C(=O)N[C@@H](CCCCNC(=O)OC(C)(C)C)C(=O)OC(C)(C)C)C(=O)OCc1ccccc1	?	-30%	-15%	i	?	i
Cc1cc(Nc2sc(C(=O)c3ccc(F)cc3)c(N)c2C(=O)Nc2ccc(F)cc2)ccc1Cl	12µM*	nt	nt	?	3.7µM*	?
CCCNC(=O)Cn1c(=O)oc2cc(S(=O)(=O)N3CCCC3)ccc21	7%	3%	0%	i	4%	i
Cc1cc(C)cc(NC(=O)Cn2c(=O)oc3cc(S(=O)(=O)N4CCC(C)CC4)ccc32)c1	6.5µM*	?	?	i	15µM*	i
COc1ccc2cc(CNc3ccc(OC)c(OC)c3)c(=O)n(CC(=O)Nc3ccc(C)cc3)c2c1	nt	nt	nt	i	nt	i
COc1ccc(NS(=O)(=O)c2ccc(C)c(NC(=O)NC3CCCCC3)c2)cc1	?	-13%	0%	i	?	i
Cc1cc(=O)[nH]c(N/N=C/c2ccc(-c3ccc(F)cc3)o2)n1	9.2µM*	8.2µM*	?	?	13µM*	?
CCN(CC)/C(=N\S(=O)(=O)c1ccccc1C)c1ccccc1	-1%	1%	1%	i	23%	i
CCCCn1c(=O)[nH]c(=O)c2c1nc(-c1ccc(C)c([N+](=O)[O-])c1)n2CC	?	-11%	-16%	i	21µM*	?
O=C1c2ccccc2S(=O)(=O)c2cc(N3CCOCC3)ccc21	12µM*	-8%	-1%	?	21µM*	?
